Inconclusive results are not listed. Active and inactive are the calls of the source. Unless noted, calls follow the shape of the dose curve; as a rule, active = well fitted curve in the direction sought with a large enough effect; inconclusive = small, poorly fitted or top-dose-only effect, or another doubt; inactive = no such curve, though single readings can be large; an effect the other way counts as inactive or inconclusive.
Key:
[1] = target: Voltage-gated inwardly rectifying potassium channel KCNH2 (Homo sapiens) (UniProt Q12809); test: qHTS Assay for Small Molecule Inhibitors of the Human hERG Channel Activity (AID 588834);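 also: lower thallium flux fluorescence means stronger hERG block; nearly all actives have a fitted effect of over 50% in size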; also: potency is read from the fitted curve at half-maximal effect
Summary of the method: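 hERG block measured as reduced thallium-dye (FluxOR) fluorescence after stimulation buffer addition, read over 2 min. Cells were hERG-BacMam-transduced U2OS exposed to compound ~10 min […]; concentration-response fitted with Hill equation for AC50.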

[2] = target: Luciferin 4-monooxygenase (Photinus pyralis) (UniProt P08659); test: Biochemical firefly luciferase enzyme assay for NPC (AID 624030);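 also: purified P. pyralis luciferase at 10 nM with luciferin and ATP substrate; series mostly up to about 59 µM; nearly all actives have a fitted effect of over 70% in size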
Summary of the method: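 Direct inhibition of firefly luciferase enzyme (10 nM final, 50 mM Tris Acetate) assessed by luminescence within 5 minutes. Percent activity scaled between DMSO and PTC124 positive control, with concentration-effect curves classified by fit quality and response.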

[3] = S16 Schwann cell viability assay (CellTiter-Glo assay) (AID 624031); also: nearly all actives have a fitted effect of over 70% in size; also: potency is read from the fitted curve at half-maximal effect
Summary of the method: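 Cells were seeded at 500-750 per well in phenol red-free DMEM with 10% FBS and left overnight. Compounds or DMSO were pinned in, incubation ran 24 h at 37 °C/5% CO2, then CellTiter-Glo reagent was added and luminescence measured.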

[4] = S16 Schwann cell PMP22 intronic element firefly luciferase assay (AID 624032); also: nearly all actives have a fitted effect of over 30% in size; also: potency is read from the fitted curve at half-maximal effect
Summary of the method: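 Luciferase reporter of PMP22 intronic-element expression in stably transfected S16 rat Schwann cells, read by ONE-Glo luminescence after 24 h compound exposure at 37 C. Activity scaled between DMSO (0%) and positive-control PTC124; concentration-effect curves quality-classified.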

[5] = S16 Schwann cell PMP22 intronic element beta-lactamase assay (AID 624044; calls by dose curve; also: nearly all actives have a fitted effect of over 15% in size)
Summary of the method: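 Beta-lactamase reporter under a PMP22 intronic regulatory element in stable S16 rat Schwann cells; 24 h compound exposure. 460 nm blue signal normalized between DMSO (0%) and potassium clavulanate, with 535 nm FRET tracking viability; curves classed by r2 and response.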

[6] = target: Glutaminase kidney isoform, mitochondrial (Homo sapiens) (UniProt O94925); test: qHTS for Inhibitors of Glutaminase (GLS): LOPAC Validation (AID 624146);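 also: glutamate product detected by oxidase and peroxidase coupled Amplex red fluorescence gain; series mostly up to about 46 µM; nearly all actives have a fitted effect of over 60% in size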
Summary of the method: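 Human kidney-isoform GLS in 45 mM KH2PO4 pH 8.2, 0.02% Tween-20, with compound, started with 1mM L-Glutamine (added stock). Glutamate oxidase/HRP/Amplex red coupled fluorescence read at start and after 30 min at RT.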

[7] = qHTS of Trypanosoma Brucei Inhibitors: LOPAC Validation (AID 624147)
Summary of the method: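 Quantitative HTS: titrated library compounds versus trypanosomal pyruvate kinase in TEA buffer (pH 7.2) containing KCl, MgCl2, BSA and Tween-20. Reactions were initiated with ADP, 130 uM final. Kinase-Glo Plus luminescence was read after 45 min at RT.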

[8] = target: Glucagon-like peptide 1 receptor (Homo sapiens) (UniProt P43220); test: qHTS of GLP-1 Receptor Agonists: LOPAC Validation (AID 624148);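 also: luminescence from a luciferase reporter switched on by cAMP; higher luminescence signal means agonism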
Summary of the method: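 Agonism scored as increased luciferase luminescence driven by cAMP in HEK293 clones carrying GLP-1R. Cells settled 12 hours, received compound for 4-6 hr at 37 deg C, 5% CO2, and were read after 12 min detection reagent at RT.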

[9] = qHTS of Nrf2 Activators: LOPAC Validation (AID 624149)
Summary of the method: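 AREc32_Fluc cells, 1000/well, OPTI-MEM + 5% FBS, o/n 37 deg C 5% CO2; compound pin-transfer, 24 hr 37 deg C; Steady-Glo 30 min RT, luminescence read.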

[10] = HTS Assay for Allosteric Antagonists of the Human D2 Dopamine Receptor: Hit Validation in HTRF (AID 624455)
Summary of the method: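 HTRF read-out; cells stably expressing D1 receptor; hits scored for inhibition of D1-mediated response. Primary screen: calcium flux, force-coupled inducible Hek293 Trex D2 line, antagonism vs EC80 dopamine.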

Measured: Potency

Glutaminase kidney isoform, mitochondrial (Homo sapiens), sequence (O94925 whole entry, looked up, canonical isoform): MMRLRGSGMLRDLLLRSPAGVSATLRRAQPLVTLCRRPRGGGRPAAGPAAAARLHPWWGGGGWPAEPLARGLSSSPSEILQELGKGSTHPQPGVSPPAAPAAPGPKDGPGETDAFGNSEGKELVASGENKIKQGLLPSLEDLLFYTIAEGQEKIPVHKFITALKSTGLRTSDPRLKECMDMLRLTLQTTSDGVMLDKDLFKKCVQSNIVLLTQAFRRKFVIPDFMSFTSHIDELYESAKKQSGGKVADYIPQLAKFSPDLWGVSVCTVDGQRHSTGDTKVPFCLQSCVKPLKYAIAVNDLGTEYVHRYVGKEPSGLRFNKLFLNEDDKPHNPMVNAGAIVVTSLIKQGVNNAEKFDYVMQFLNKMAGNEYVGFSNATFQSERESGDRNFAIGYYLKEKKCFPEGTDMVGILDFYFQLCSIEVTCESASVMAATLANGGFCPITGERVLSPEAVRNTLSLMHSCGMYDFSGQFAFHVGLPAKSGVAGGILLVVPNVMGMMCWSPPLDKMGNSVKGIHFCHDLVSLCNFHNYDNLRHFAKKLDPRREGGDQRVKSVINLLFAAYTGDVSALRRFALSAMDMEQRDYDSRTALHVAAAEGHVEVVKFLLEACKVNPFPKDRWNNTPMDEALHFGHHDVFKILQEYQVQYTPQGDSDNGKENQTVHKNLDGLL
Voltage-gated inwardly rectifying potassium channel KCNH2 (Homo sapiens), sequence (Q12809 whole entry, looked up): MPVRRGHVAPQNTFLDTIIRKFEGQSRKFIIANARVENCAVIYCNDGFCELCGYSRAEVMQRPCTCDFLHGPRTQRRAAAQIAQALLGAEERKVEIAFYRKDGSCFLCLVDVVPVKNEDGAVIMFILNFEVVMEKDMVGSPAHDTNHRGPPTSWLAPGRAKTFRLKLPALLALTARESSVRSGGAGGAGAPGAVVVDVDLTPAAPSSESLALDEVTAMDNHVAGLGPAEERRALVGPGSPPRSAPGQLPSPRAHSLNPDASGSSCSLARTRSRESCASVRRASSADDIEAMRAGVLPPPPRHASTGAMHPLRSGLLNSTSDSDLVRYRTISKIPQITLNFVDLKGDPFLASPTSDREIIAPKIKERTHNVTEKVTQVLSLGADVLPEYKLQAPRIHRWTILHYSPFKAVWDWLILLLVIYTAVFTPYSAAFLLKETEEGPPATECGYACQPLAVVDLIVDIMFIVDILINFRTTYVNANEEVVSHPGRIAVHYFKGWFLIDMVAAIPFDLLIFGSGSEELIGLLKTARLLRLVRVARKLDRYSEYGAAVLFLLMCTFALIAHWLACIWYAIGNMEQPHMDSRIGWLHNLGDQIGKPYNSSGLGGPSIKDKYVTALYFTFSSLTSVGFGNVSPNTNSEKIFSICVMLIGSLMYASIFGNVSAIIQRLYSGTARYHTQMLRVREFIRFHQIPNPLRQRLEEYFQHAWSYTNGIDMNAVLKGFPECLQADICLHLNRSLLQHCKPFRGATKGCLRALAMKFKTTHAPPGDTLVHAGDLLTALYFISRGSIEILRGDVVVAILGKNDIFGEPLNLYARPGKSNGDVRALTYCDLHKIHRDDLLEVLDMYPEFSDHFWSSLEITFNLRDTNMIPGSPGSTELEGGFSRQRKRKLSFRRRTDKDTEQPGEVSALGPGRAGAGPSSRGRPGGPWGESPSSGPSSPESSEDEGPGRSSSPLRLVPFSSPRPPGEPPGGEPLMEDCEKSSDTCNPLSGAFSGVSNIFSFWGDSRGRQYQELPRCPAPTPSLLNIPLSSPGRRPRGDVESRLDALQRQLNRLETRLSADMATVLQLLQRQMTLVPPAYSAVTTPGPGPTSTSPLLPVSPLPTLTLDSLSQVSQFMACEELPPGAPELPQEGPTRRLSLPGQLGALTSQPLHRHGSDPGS
Luciferin 4-monooxygenase (Photinus pyralis), sequence (P08659 whole entry, looked up): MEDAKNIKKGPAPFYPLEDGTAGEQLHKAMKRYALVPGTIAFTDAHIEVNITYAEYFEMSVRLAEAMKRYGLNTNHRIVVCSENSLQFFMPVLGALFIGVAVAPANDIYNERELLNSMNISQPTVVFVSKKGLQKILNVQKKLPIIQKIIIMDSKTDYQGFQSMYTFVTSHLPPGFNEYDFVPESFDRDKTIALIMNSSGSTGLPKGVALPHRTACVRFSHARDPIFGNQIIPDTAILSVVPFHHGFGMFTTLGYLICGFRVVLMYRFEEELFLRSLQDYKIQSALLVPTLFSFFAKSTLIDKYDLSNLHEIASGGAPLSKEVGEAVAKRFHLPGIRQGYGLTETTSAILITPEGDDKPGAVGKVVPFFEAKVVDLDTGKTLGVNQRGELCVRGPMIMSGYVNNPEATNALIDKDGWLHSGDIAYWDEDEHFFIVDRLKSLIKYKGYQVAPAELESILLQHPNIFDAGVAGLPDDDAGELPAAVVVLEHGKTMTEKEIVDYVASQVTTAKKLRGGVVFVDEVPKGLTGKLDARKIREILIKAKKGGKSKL
Glucagon-like peptide 1 receptor (Homo sapiens), sequence (P43220 whole entry, looked up): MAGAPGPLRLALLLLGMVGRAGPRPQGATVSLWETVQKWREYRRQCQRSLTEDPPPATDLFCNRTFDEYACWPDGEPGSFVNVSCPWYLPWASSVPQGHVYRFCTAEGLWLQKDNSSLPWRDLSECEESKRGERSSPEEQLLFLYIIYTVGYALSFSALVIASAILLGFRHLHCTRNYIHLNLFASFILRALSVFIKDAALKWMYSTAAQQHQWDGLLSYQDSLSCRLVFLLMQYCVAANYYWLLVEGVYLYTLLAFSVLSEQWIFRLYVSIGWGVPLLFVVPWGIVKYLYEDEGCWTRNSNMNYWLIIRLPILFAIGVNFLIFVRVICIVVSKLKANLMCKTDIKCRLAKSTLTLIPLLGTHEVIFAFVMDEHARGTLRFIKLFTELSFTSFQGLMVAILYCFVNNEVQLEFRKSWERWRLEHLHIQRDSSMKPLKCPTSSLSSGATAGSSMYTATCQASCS

CSc1ccc2c(c1)C(N1CCN(C)CC1)Cc1ccccc1S2 (stereo not drawn)
active: [1] 2.24 µM | [3] 12.8 µM | [4] 20.3 µM
inactive: all other assays above

CCN(CC)CCNC(C(=O)OCCC(C)C)c1ccccc1 (stereo not drawn)
inactive: [2] | [3] | [4] | [5]
active: [1] 12.6 µM

CCn1cc(C(=O)O)c(=O)c2cnc(N3CCNCC3)nc21
inactive: [1] | [2] | [3]
active: [4] 7.75 µM

CC(=O)c1ccc2c(c1)N(CCCN(C)C)c1ccccc1S2
active: [1] 4.47 µM
inactive: [2] | [3] | [4]

Cc1cccc(C)c1NC(=O)CN(CC(=O)O)CC(=O)O
inactive: [1] | [2] | [3] | [4]

CCCCc1ncc(/C=C(\Cc2cccs2)C(=O)O)n1Cc1ccc(C(=O)O)cc1
inactive: [1] | [2] | [3] | [4]

CCCn1cnc2c1c(=O)n(CCCCC(C)=O)c(=O)n2C
not listed: [4] | [5]
inactive: all other assays above

CCCOC(=O)c1ccccc1
inactive: [1] | [2] | [3] | [4]

O=c1cc[nH]c(=O)[nH]1
inactive: [1] | [2] | [4]

O=C(CCCN1CCN(c2ccccn2)CC1)c1ccc(F)cc1
inactive: [2] | [3] | [4]
active: [1] 5.01 µM

Cc1cc(CC(=O)O)n(C)c1C(=O)c1ccc(Cl)cc1
inactive: [1] | [2] | [4]

O=C(O)CC(O)C(=O)O (stereo not drawn)
inactive: [1] | [2] | [3] | [4] | [5]

C[C@H]1O[C@@H](n2cc(F)c(=O)[nH]c2=O)[C@H](O)[C@@H]1O
inactive: [1] | [2] | [3] | [4]

CC(C)(C)C(=O)NCCCC(=O)O
inactive: [1] | [2] | [3] | [4]

O=C1NS(=O)(=O)c2ccccc21
inactive: [1] | [2] | [3] | [4]

CC(=O)Nc1ccc(/C=N/NC(N)=S)cc1
inactive: [1] | [2] | [4]

COc1ccc2c(c1)C(=O)N(CCc1ccc(S(=O)(=O)NC(=O)NC3CCCCC3)cc1)C(=O)C2(C)C
inactive: [1] | [2] | [3] | [5]

O=C(O)c1ccccc1-c1ccc(C(F)(F)F)cc1
inactive: [1] | [2] | [3] | [4]

C=Cc1c(C)c2cc3[nH]c(cc4nc(cc5nc(cc1[nH]2)C(C)=C5CCC(=O)O)C(CCC(=O)O)=C4C)c(C)c3C=C
active: [4] 12.8 µM
inactive: all other assays above

Cc1c(O)cccc1C(=O)N[C@@H](CSc1ccccc1)[C@H](O)CN1C[C@H]2CCCC[C@H]2C[C@H]1C(=O)NC(C)(C)C
active: [4] 8.09 µM
inactive: [1] | [2] | [3]

OCC(O)CN1CCN(c2ccccc2)CC1 (stereo not drawn)
inactive: [1] | [2] | [3] | [4] | [5]

NC(=O)NC(=O)Cc1ccccc1
inactive: [1] | [2] | [3] | [4]

COc1cc(C(=O)N2CCOCC2)cc(OC)c1OC
inactive: [1] | [2] | [4]

Cn1c(=O)c2c(ncn2CC2OCCO2)n(C)c1=O
inactive: [1] | [2] | [4]

Oc1ccc(C(O)CNCCCCCCNCC(O)c2ccc(O)c(O)c2)cc1O (stereo not drawn)
inactive: [1] | [2] | [5]

NC(CSCC(=O)O)C(=O)O (stereo not drawn)
inactive: [1] | [2] | [4]

Nc1ccc(S(=O)(=O)Nc2ccccc2)cc1
inactive: [1] | [2] | [4] | [5]

CN1CCC[C@@H]1Cc1c[nH]c2ccc(CCS(=O)(=O)c3ccccc3)cc12
inactive: [2] | [4]
active: [1] 12.6 µM
